Compounds without any hit were thinned out: in the full panel of roughly 83,000, 20% have a hit.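 Interpretation: 100, growth as untreated; towards 0, rising growth inhibition; 0, no net growth; 0 to -100, cell death. Compounds scoring below 10 were considered active.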 A number with no mark means an inactive call. Activity calls are given as the source filed them.
Key:
Assay in all cases: NCI-60 one-dose screen, 48 h (100 = growth as untreated, 0 = no growth, -100 = all killed)
Conditions in all cases: 10 µM unless noted
NCI-H23 lung = tested on: NCI-H23 lung
NCI-H226 lung = tested on: NCI-H226 lung
NCI-H322M lung = tested on: NCI-H322M lung
HOP-62 NSCLC = tested on: HOP-62 NSCLC
NCI-H460 lung = tested on: NCI-H460 lung
HOP-92 NSCLC = tested on: HOP-92 NSCLC
NCI-H522 lung = tested on: NCI-H522 lung
A549/ATCC NSCLC = tested on: A549/ATCC NSCLC
786-0 renal = tested on: 786-0 renal
COLO 205 colon = tested on: COLO 205 colon

SMILES | growth (NCI-H23 lung) | growth (NCI-H226 lung) | growth (NCI-H322M lung) | growth (HOP-62 NSCLC) | growth (NCI-H460 lung) | growth (HOP-92 NSCLC) | growth (NCI-H522 lung) | growth (A549/ATCC NSCLC) | growth (786-0 renal) | growth (COLO 205 colon)
O=C(O)C(c1ccccc1)N1C(=O)CSC1=S (stereo not given) | 106% | 95.8% | 97.9% | 99.5% | 107% | 111% | 88.2% | 92% | 102% | 108%
C/C(=C(/c1ccccc1)c1ccc(N2C(=O)c3cccc4c(N5CCN(C)CC5)ccc(c34)C2=O)cc1)c1ccccc1 | 59.7% | 69.6% | 99.9% | 86.1% | 83.3% | 67.4% | 81.5% | 71.1% | 87.6% | 81.1%
CC(C)C(=O)Nc1ccc(-c2nc(-c3cccc(OCCN4CCOCC4)c3)c(-c3ccnc(Br)c3)[nH]2)cc1 | 55.6% | 76.4% | 67.8% | 55.2% | 63.6% | 61.3% | 68.7% | 63% | -19.3% (active) | 43.3%
COc1ccc(C(=O)COC(=O)[C@H](C[Se][Se]C[C@H](NC(=O)c2ccc(Br)cc2F)C(=O)OCC(=O)c2ccc(OC)cc2)NC(=O)c2ccc(Br)cc2F)cc1 | -50.3% (active) | -69.5% (active) | 0.597% (active) | -72.4% (active) | -36.6% (active) | -27.9% (active) | -69.5% (active) | -3.84% (active) | -95.8% (active) | -45.6% (active)
CN1C(=O)CNC(=O)[C@H](NC(=O)c2nc3ccccc3cc2O)CSSC[C@H]1C(=O)NCCCc1nc2ccccc2cc1O | 67.2% | 85.8% | 70.6% | 81.8% | 13.4% | 120% | 60.4% | 48.3% | 113% | -9.63% (active)
Nc1nc2ccccc2c2c(=O)c3cc(F)ccc3sc12 | 87.3% | 94.5% | 99.2% | 108% | 103% | 80.8% | 98.1% | 104% | 97.4% | 110%
CC(=O)O.CN1[CH-]N(Cc2ccc(C#N)cc2)c2ccccc21.[Ag+] | 105% | 103% | 105% | 108% | 97.9% | 116% | -89.1% (active) | 68% | 103% | 54%
CCCCCCNC(=O)Oc1ccc(/C(=C(\C)c2ccc(Cl)cc2)c2ccc(OCCN3CCCCC3)cc2)cc1 | 48.5% | 91.2% | 84.9% | 68.5% | 23.8% | 47.6% | 69.1% | 48.9% | 23.7% | -35.8% (active)
Cc1ccc(/C=C(\C#N)n2nc3cccc(F)c3n2)cc1 | 83.7% | 92.9% | 88.7% | 93.9% | 96.3% | 55.7% | 74.9% | 97.7% | 83.7% | 122%
Cc1ccc2nc(NC(=O)CSc3nc(Cl)c(C#N)c(-c4ccccc4)n3)sc2c1 | 97.9% | 107% | 101% | 102% | 106% | 95% | 86.9% | 98.6% | 103% | 110%
CN1CCN(c2ccc(-c3cnc4c(-c5csc6ccccc56)cnn4c3)cc2)CC1 | 14.3% | -5.69% (active) | 10.2% | -35.2% (active) | -78.2% (active) | 0.36% (active) | -60.8% (active) | -76.9% (active) | -68.5% (active) | -80.9% (active)
COc1ccc(/C=C2\Oc3cc(OCCN4CCC(Cc5ccccc5)CC4)ccc3C2=O)cc1OC | 68.6% | 69.6% | 96.2% | 78.6% | 66.5% | 47.7% | 78.2% | 86.7% | 78.4% | 19.1%
Cc1cc(-c2cc(C)c(N)cc2C)c(C)cc1N | 101% | 103% | 118% | 93.1% | 113% | 45.9% | 86.1% | 107% | 84.1% | 99.2%
O=S(=O)(Nc1ccc(-c2nc(-c3cccc(OCCN4CCOCC4)c3)c(-c3ccnc(Br)c3)[nH]2)cc1)c1ccccc1 | 35.5% | 48.1% | 53.5% | 40.3% | 28.4% | 22% | 32.8% | 30.4% | 13.2% | 39.3%
COc1ccc(C(=O)n2nc(-c3ccccc3)nc2N)cc1OC | 93.9% | 79.9% | 89.1% | 79.7% | 98.3% | 67% | 85.4% | 95.1% | 96.1% | 103%
COc1ccc(-c2conc2-c2ccccc2)cc1 | 29.1% | 70.5% | 46.3% | 42.4% | 7.41% (active) | 71.4% | -6.84% (active) | 23.3% | 27% | -7.37% (active)
Cc1cccc2c(=O)c3c(sc12)c(NCc1ccccc1)nc1ccccc13 | 84.5% | 76.3% | 89.9% | 87.5% | 54.8% | 111% | 81.6% | 92% | 100% | 87.2%
CCOC(=O)CC1C(COC(=O)NC)OC(n2cnc3c(NC(=O)Nc4ccccc4)ncnc32)C1O[Si](C)(C)C(C)(C)C (stereo not given) | 81% | 55.5% | 91.1% | 77.4% | 13.2% | 62.1% | 45.3% | 51.3% | 72.5% | 67.4%
N#CC1=C(N)Oc2c(sc3c(Br)cccc23)C1c1ccc(Br)cc1 (stereo not given) | 20.4% | 57.1% | 42.3% | 22% | 6.62% (active) | 34.7% | -7.13% (active) | 25.5% | 17.1% | -49.5% (active)
Cc1ccc(C(=O)N/N=C/c2cccc(Oc3ccccc3)c2)cn1 | 70.7% | 66.9% | 82.3% | 71.6% | 33.3% | 71.6% | 31.5% | 54.1% | 18.3% | 65.2%
Cc1ccc(-c2cnc3sc(C(=O)NCCc4ccccc4)c(C)n23)cc1 | 95.4% | 78.6% | 91.6% | 89.1% | 102% | 91.1% | 91.7% | 109% | 97.7% | 116%
COc1cc(CCCO)c(OC)c(OC)c1OC | 104% | 102% | 96.1% | 111% | 108% | 100% | 106% | 102% | 103% | 122%
C[C@]12CC[C@@H]3c4cc(OC(F)F)c(OS(N)(=O)=O)cc4CC[C@H]3[C@@H]1CC[C@@H]2O | 24.5% | 54.9% | 42.4% | 38.7% | 12.1% | 58.6% | 19.8% | 29.5% | 42.3% | 12.4%
O=c1n(Cc2ccc3ccccc3c2)ccn1Cc1ccc2ccccc2c1 | 91% | 91.5% | 86.3% | 66% | 85.7% | 83.1% | 46.8% | 82.9% | 95.8% | 96.1%
CCOC(=O)C1=C(N)Oc2c(sc3c(C)cccc23)C1c1ccc(Cl)cc1 (stereo not given) | 28.2% | 32.9% | 47.3% | 31.8% | 13.1% | 85% | 23% | 46.2% | 35.7% | 20.3%
CCOC(=O)c1c(C)nc2c(c1N)CC(=O)N2Cc1ccc(F)cc1 | 99.8% | 90.8% | 107% | 82.1% | 99.7% | 71.5% | 63.7% | 90.8% | 98.3% | 103%
